Source: PubChem BioAssay (NCI)
The panel holds about 79,000 compounds, 15% with a hit somewhere; the sample as a whole holds those more often. The source made the active and inactive calls. Rule as the data show it: active = growth inhibition above about 70%; inactive = the rest.

How the values were obtained:
[1] = NCI Yeast Anticancer Drug Screen. Data for the rad52 strain (AID 147);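 also: 0% = growth of vehicle-treated control cultures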; details: S. cerevisiae rad52 mutant growth inhibition, stronger effect = higher value
Method in brief: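 The repair-mutant yeast strain was incubated with compounds, then growth was read and inhibition derived relative to vehicle.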

[2] = NCI Yeast Anticancer Drug Screen. Data for the wt1 strain (AID 149);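 also: 0% = growth of vehicle-treated wt1 cultures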; details: S. cerevisiae wt1 strain (SPY 50644) growth inhibition, stronger effect = higher value
Method in brief: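 Yeast wt1 strain exposed to compounds; growth inhibition measured relative to vehicle-treated controls.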

[3] = NCI Yeast Anticancer Drug Screen. Data for the rad50EPP+ strain (AID 151);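 also: 0% = growth of vehicle-treated control cultures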; details: S. cerevisiae rad50 mutant strain, stronger effect = higher value
Method in brief: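 Vehicle-normalised growth inhibition; rad50EPP+ yeast strain, altered in DNA damage repair, compound-treated.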

[4] = NCI Yeast Anticancer Drug Screen. Data for the mgt1 strain (AID 153); details: S. cerevisiae mgt1 mutant growth inhibition, stronger effect = higher value
Method in brief: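 Vehicle-normalized growth inhibition is determined in mgt1 yeast, a strain selected for a defined alteration in DNA repair or cell cycle control.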

[5] = NCI Yeast Anticancer Drug Screen. Data for the mec2-1 strain (AID 157); details: S. cerevisiae mec2-1 strain, stronger effect = higher value
Method in brief: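 Mutant yeast (mec2-1) grown with compound; growth inhibition relative to vehicle control reported.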

[6] = NCI Yeast Anticancer Drug Screen. Data for the rad14 strain (AID 159);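 also: 0% = growth of vehicle-treated control cultures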; details: S. cerevisiae rad14 strain growth inhibition, stronger effect = higher value
Method in brief: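 Yeast cells carrying a defined DNA-repair defect were exposed to compounds, and growth inhibition was calculated relative to vehicle-treated control cultures.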

[7] = NCI Yeast Anticancer Drug Screen. Data for the sgs1 mgt1 strain (AID 161);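 also: 0% = growth of cultures given vehicle only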; details: S. cerevisiae sgs1 mgt1 strain, stronger effect = higher value
Method in brief: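 Percent growth inhibition was derived by comparing compound-exposed mutant yeast with vehicle-exposed cultures. The strain carries alterations in DNA damage repair.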

[8] = NCI Yeast Anticancer Drug Screen. Data for the CLN2oe strain (AID 163);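 also: 0% = growth of vehicle-only control cultures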; details: S. cerevisiae CLN2oe strain, stronger effect = higher value
Method in brief: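 Compounds are applied to yeast harbouring a defined cell-cycle control change; reduced growth compared with vehicle-treated controls gives the value.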

[9] = NCI Yeast Anticancer Drug Screen. Data for the cln2 rad14 strain (AID 165);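 also: 0% = growth equal to vehicle treated cultures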; details: S. cerevisiae cln2 rad14 strain, stronger effect = higher value
Method in brief: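 Readout is yeast growth inhibition versus vehicle-treated controls, using a strain with cln2 and rad14 alterations exposed to compound.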

[10] = NCI Yeast Anticancer Drug Screen. Data for the bub3 strain (AID 167); details: S. cerevisiae bub3 mutant strain, stronger effect = higher value
Method in brief: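 Compounds were applied to a genetically altered yeast strain carrying a cell-cycle control defect. Growth inhibition was scored against vehicle-treated controls.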

[11] = NCI Yeast Anticancer Drug Screen. Data for the wt2 strain (AID 169);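 also: 0% = growth of vehicle-treated yeast cultures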; details: S. cerevisiae wt2 strain growth inhibition, stronger effect = higher value
Method in brief: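 Against vehicle-treated controls, the growth of yeast exposed to each compound was compared, and the inhibition was recorded.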

[12] = NCI Yeast Anticancer Drug Screen. Data for the mlh1 strain (AID 171);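 also: 0% = growth of vehicle-treated control cultures of the same strain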; details: S. cerevisiae mlh1 strain growth inhibition, stronger effect = higher value
Method in brief: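 Measured: yeast growth. Reference: vehicle-treated controls. Organism: strain with a defined alteration affecting DNA damage repair or cell cycle control, treated with compound.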

[13] = NCI Yeast Anticancer Drug Screen. Data for the sgs1 strain (AID 173);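 also: 0% = growth of vehicle-only control cultures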; details: S. cerevisiae sgs1 mutant, stronger effect = higher value
Method in brief: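 Each compound was added to cultures of the altered yeast strain. Growth was recorded, and inhibition was derived by comparison with vehicle controls.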

[14] = NCI Yeast Anticancer Drug Screen. Data for the mlh1 rad18 strain (AID 175); details: S. cerevisiae mlh1 rad18 strain growth inhibition, stronger effect = higher value
Method in brief: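 Genetically defined yeast (DNA repair-deficient) exposed to compounds; growth inhibition determined relative to vehicle.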

[15] = NCI Yeast Anticancer Drug Screen. Data for the rad18 strain (AID 177); details: S. cerevisiae rad18 mutant growth inhibition, stronger effect = higher value
Method in brief: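 Vehicle-treated cultures served as the baseline for scoring compound-induced growth inhibition in DNA-repair-mutant yeast.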

[16] = at 5.0 µM (retest, dose inferred, filed as 0.5)
[17] = at 50.0 µM (retest, dose inferred, filed as 5.0)

Measured: growth inhibition

CCC1(O)C(=O)OCc2c1cc1n(c2=O)Cc2c-1nc1ccccc1c2OC (centres undefined)
inactive: [2]; at 1.2 µM 11% | [2]; at 3.7 µM 12% | [2]; at 11.0 µM 13% | [2]; at 33.0 µM 12% | [2]; at 100.0 µM 11% | [3]; at 1.2 µM 15% | [3]; at 3.7 µM 28% | [3]; at 11.0 µM 10% | [3]; at 33.0 µM 22% | [3]; at 100.0 µM 27% | [4]; at 1.2 µM -1% | [4]; at 3.7 µM 10% | [4]; at 11.0 µM 4% | [4]; at 33.0 µM 8% | [4]; at 100.0 µM -10% | [5]; at 1.2 µM 1% | [5]; at 3.7 µM 13% | [5]; [16] 54% | [5]; at 11.0 µM 28% | [5]; at 33.0 µM 41% | [5]; [17] 62% | [5]; at 50.0 µM 33.1% | [5]; at 100.0 µM 43% | [6]; at 1.2 µM 6% | [6]; at 3.7 µM 17% | [6]; at 11.0 µM 15% | [6]; at 33.0 µM 20% | [6]; at 100.0 µM 15% | [7]; [16] 31% | [7]; [17] 33% | [7]; at 50.0 µM -13.6% | [8]; at 1.2 µM -8% | [8]; at 3.7 µM 8% | [8]; at 11.0 µM 16% | [8]; at 33.0 µM 24% | [8]; at 100.0 µM 27% | [9]; [16] 19% | [9]; [17] 18% | [9]; at 50.0 µM 2.7% | [10]; at 1.2 µM -10% | [10]; at 3.7 µM -1% | [10]; [16] 6% | [10]; at 11.0 µM 0% | [10]; at 33.0 µM 0% | [10]; [17] 11% | [10]; at 50.0 µM -41.5% | [10]; at 100.0 µM -13% | [11]; at 1.2 µM 10% | [11]; at 3.7 µM -5% | [11]; at 11.0 µM -10% | [11]; at 33.0 µM 2% | [11]; at 100.0 µM -17% | [12]; at 1.2 µM 7% | [12]; at 3.7 µM 19% | [12]; at 11.0 µM 22% | [12]; at 33.0 µM 20% | [12]; at 100.0 µM 8% | [13]; at 1.2 µM 12% | [13]; at 3.7 µM 18% | [13]; at 11.0 µM 20% | [13]; at 33.0 µM 25% | [13]; at 100.0 µM 8% | [14]; [16] 43% | [14]; [17] 33% | [15]; at 1.2 µM 1% | [15]; at 3.7 µM -4% | [15]; at 11.0 µM 5% | [15]; at 33.0 µM 1% | [15]; at 100.0 µM 1%
active: [1]; at 1.2 µM 80% | [1]; at 3.7 µM 90% | [1]; at 11.0 µM 93% | [1]; at 33.0 µM 93% | [1]; at 100.0 µM 90%
